Test systems include HT29 colon; SNB-75 CNS; SNB-19 CNS; U251 CNS; PC-3 prostate; SK-MEL-5 melanoma; UACC-62 melanoma; LOX IMVI melanoma; SK-MEL-28 melanoma; SK-MEL-2 melanoma; EKVX NSCLC; SN12C renal; UO-31 renal; TK-10 renal; ACHN renal; CAKI-1 renal; A498 renal; CCRF-CEM leukemia; MOLT-4 leukemia.
What all share (experiment): NCI-60 one-dose screen, 48 h (100 = growth as untreated, 0 = no growth, -100 = all killed)
Conditions in all cases: 10 µM unless noted

About 83,000 compounds went through this panel and 20% of them were active in at least one assay; those are over-represented in the sample as a whole.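 The test compound was applied at a single concentration to cells in 96-well plates for 48 hours, and percent growth was recorded.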 A number with no mark means an inactive call. The source made the active and inactive calls. How the source made its calls: active means growth percent below 10; inactive means the rest.

For `CS(=O)(=O)c1ncc(-c2ccccc2)cn1`, the growth in the assay with HT29 colon was 105%; in the assay with SNB-75 CNS it was 110%; in the assay with SNB-19 CNS it was 98.1%; with U251 CNS it was 99.3%; in the assay on PC-3 prostate, 100%; in the assay with SK-MEL-5 melanoma, 93%. Moreover, the growth was 89% in the assay on UACC-62 melanoma; 84.6% in the assay with LOX IMVI melanoma; 98% in the assay with SK-MEL-28 melanoma; 97.6% in the assay on SK-MEL-2 melanoma; 97.1% with EKVX NSCLC; 96.4% with SN12C renal. The growth with UO-31 renal is 85.1%; with TK-10 renal it was 97.3%; in the assay with ACHN renal it was 97.3%; in the assay with CAKI-1 renal it was 107%; in the assay on A498 renal, 86.5%; in the assay with CCRF-CEM leukemia it was 86.6%. Besides, the growth with MOLT-4 leukemia was 97.2%.
As for `COc1ccccc1-n1cc(C#N)c(N)c1C(=O)c1ccc(Br)cc1`, the growth with HT29 colon was 44.6%; in the assay on SNB-75 CNS it was 74.5%; with SNB-19 CNS it was 71.1%; with U251 CNS, 66.8%; in the assay with PC-3 prostate, 63.4%; in the assay on SK-MEL-5 melanoma, 77.4%. Also, the growth was 45.2% in the assay with UACC-62 melanoma; 66.2% in the assay on LOX IMVI melanoma; 69% in the assay with SK-MEL-28 melanoma; 70.4% in the assay on SK-MEL-2 melanoma; 85.4% in the assay on EKVX NSCLC; 82.7% in the assay with SN12C renal. In addition, the growth in the assay with UO-31 renal is 73%; in the assay with TK-10 renal, 111%; with ACHN renal, 98.9%; with CAKI-1 renal it was 68.8%; in the assay with A498 renal, 60.6%; in the assay with CCRF-CEM leukemia, 68.3%. Besides, the growth in the assay on MOLT-4 leukemia is 61.4%.
Consider `CCNC(=O)N1CCc2cc(OC)c(OCCc3ccc(OC)cc3)cc2C1c1ccc([N+](=O)[O-])cc1C` (stereo unspecified), for which the growth in the assay with HT29 colon was 4.69% (active); in the assay with SNB-75 CNS it was 21%; with SNB-19 CNS, 28.4%; with U251 CNS it was 16.4%; with PC-3 prostate, 23.4%; in the assay with SK-MEL-5 melanoma, 0.509% (active). Besides, the growth was 30.4% with UACC-62 melanoma; 7.24% (active) in the assay on LOX IMVI melanoma; 47.8% in the assay with SK-MEL-28 melanoma; 22.3% in the assay with SK-MEL-2 melanoma; 42.2% with EKVX NSCLC; 44% in the assay on SN12C renal. The growth in the assay on UO-31 renal is 29.3%; with TK-10 renal it was 54.8%; in the assay on ACHN renal it was 30.4%; in the assay on CAKI-1 renal, 27.2%; with A498 renal it was -16.8% (active); with CCRF-CEM leukemia it was 33.4%. The growth in the assay on MOLT-4 leukemia was 26.1%.
As for `CCNC(=O)N1CCc2cc(OC)c(OCCc3ccc(OC)cc3)cc2C1c1ccc(OC)cc1C` (stereo unspecified), the growth in the assay on HT29 colon was -0.449% (active); in the assay with SNB-75 CNS, 3.67% (active); with SNB-19 CNS, 25.8%; in the assay with U251 CNS it was 20.6%; with PC-3 prostate, 27.9%; in the assay with SK-MEL-5 melanoma, -1.62% (active). Also, the growth with UACC-62 melanoma was 19.5%; in the assay with LOX IMVI melanoma, 4% (active); in the assay on SK-MEL-28 melanoma, 46.7%; in the assay with SK-MEL-2 melanoma, 19%; in the assay with EKVX NSCLC, 45.5%; with UO-31 renal it was 30%. Also, the growth in the assay with TK-10 renal is 38.1%; with ACHN renal, 26.9%; in the assay on CAKI-1 renal, 26.9%; with A498 renal it was -11.1% (active); with CCRF-CEM leukemia, 36.3%; in the assay with MOLT-4 leukemia, 21.2%.
Take `CC(=O)C1=C(C)NC(NNC(N)=S)=NC1c1ccccc1` (stereo unspecified): the growth in the assay with HT29 colon is 109%; in the assay on SNB-75 CNS, 41.1%; with SNB-19 CNS, 98.8%; in the assay on U251 CNS it was 106%; in the assay on PC-3 prostate it was 99.9%; with SK-MEL-5 melanoma, 96.7%. The growth was 93.3% in the assay with UACC-62 melanoma; 88.2% with LOX IMVI melanoma; 98.1% in the assay with SK-MEL-28 melanoma; 96.9% with SK-MEL-2 melanoma; 70.9% with EKVX NSCLC; 83.8% with SN12C renal. Further, the growth in the assay on UO-31 renal was 59.5%; in the assay on TK-10 renal it was 56.8%; in the assay with ACHN renal it was 101%; with CAKI-1 renal, 64.7%; in the assay with A498 renal, 2.72% (active); in the assay on CCRF-CEM leukemia it was 95.5%. Besides, in the assay with MOLT-4 leukemia, the growth was 114%.
For the molecule `CC/C(=C/c1cc(OC)ccc1O)c1ccc2cc(OC)ccc2[o+]1`, the growth in the assay on HT29 colon is 15.7%; in the assay on SNB-75 CNS, 48.3%; in the assay on SNB-19 CNS, 47.3%; with U251 CNS it was 66.5%; in the assay with PC-3 prostate, 40%; in the assay on SK-MEL-5 melanoma it was 40.7%. Besides, the growth with UACC-62 melanoma is 21.4%; with LOX IMVI melanoma it was 60%; with SK-MEL-28 melanoma, 61.8%; in the assay with SK-MEL-2 melanoma, 71.8%; in the assay with EKVX NSCLC, 76.3%; in the assay with SN12C renal, 73.9%. The growth in the assay with UO-31 renal is 68.7%; with TK-10 renal it was 116%; in the assay with ACHN renal, 58.5%; in the assay on A498 renal, 29.5%; with CCRF-CEM leukemia, 39.3%; in the assay with MOLT-4 leukemia, 53.4%.
For the molecule `CCn1c(SCC(=O)Nc2cccc(C(=O)/C=C/c3ccc(Br)cc3)c2)nc2ccccc2c1=O`, the growth with HT29 colon was 85.4%; in the assay with SNB-75 CNS, 73.8%; in the assay with SNB-19 CNS, 85.9%; in the assay on U251 CNS, 88.7%; in the assay with PC-3 prostate, 83.4%; in the assay with SK-MEL-5 melanoma, 91.7%. For the same molecule, the growth in the assay on UACC-62 melanoma was 73.9%; in the assay with LOX IMVI melanoma, 41.9%; with SK-MEL-28 melanoma, 98.2%; in the assay with SK-MEL-2 melanoma, 106%; with EKVX NSCLC it was 96.5%; with SN12C renal, 92.7%. Further, the growth in the assay with UO-31 renal is 71.9%; with TK-10 renal, 104%; with ACHN renal it was 102%; in the assay with CAKI-1 renal, 90.7%; in the assay with A498 renal, 87.3%; in the assay with CCRF-CEM leukemia it was 75%. Moreover, the growth in the assay on MOLT-4 leukemia is 98.3%.
On to `CCCCCc1ccc(S(=O)(=O)Nc2cccc(-c3csc(NC(=O)CN4CCN(C)CC4)n3)c2)cc1`, for which the growth was 25.5% with HT29 colon; 89.5% in the assay on SNB-75 CNS; 85% with SNB-19 CNS; 49.7% with U251 CNS; 67.1% in the assay on PC-3 prostate; 50.8% with SK-MEL-5 melanoma. Further, the growth was 92.2% in the assay on UACC-62 melanoma; -58% (active) in the assay on LOX IMVI melanoma; 89.4% in the assay on SK-MEL-28 melanoma; 100% in the assay on SK-MEL-2 melanoma; 89.2% with EKVX NSCLC; 90.6% in the assay on SN12C renal. In addition, the growth is 75% with UO-31 renal; 115% with TK-10 renal; 91.8% in the assay on ACHN renal; 78.5% in the assay on CAKI-1 renal; 82.9% in the assay with A498 renal; 27.2% in the assay with CCRF-CEM leukemia. Moreover, the growth in the assay with MOLT-4 leukemia is 20.8%.
In the case of `COc1cc(-c2nn(C(C)(C)C)cc2-c2ccnc(NCCCNS(=O)(=O)c3ccc(C)cc3)n2)ccc1Cl`, the growth in the assay on HT29 colon was 78.3%; in the assay with SNB-75 CNS, 54.7%; in the assay with SNB-19 CNS, 100%; in the assay with U251 CNS, 92.3%; in the assay with PC-3 prostate, 58.1%; with SK-MEL-5 melanoma, 83.1%. Besides, the growth is 68.3% with UACC-62 melanoma; 72.7% with LOX IMVI melanoma; 101% in the assay with SK-MEL-28 melanoma; 87.4% with SK-MEL-2 melanoma; 46.1% with EKVX NSCLC; 60.8% with SN12C renal. Moreover, the growth is 44% with UO-31 renal; 65.2% in the assay with TK-10 renal; 89.6% with ACHN renal; 27.4% with CAKI-1 renal; 30.9% in the assay on A498 renal; 44.8% in the assay with MOLT-4 leukemia.
As for `Cc1ccc(S(=O)(=O)N(CC[C@@H]2C[C@H]2c2cc3ccccc3o2)S(=O)(=O)c2ccc(C)cc2)cc1`, the growth in the assay on HT29 colon was 94%; with SNB-75 CNS, 89%; with SNB-19 CNS, 94.6%; in the assay with U251 CNS it was 92.5%; in the assay with PC-3 prostate, 87%; in the assay on SK-MEL-5 melanoma, 96.1%. The growth was 69.1% in the assay on UACC-62 melanoma; 95.1% in the assay on LOX IMVI melanoma; 102% in the assay on SK-MEL-2 melanoma; 95.3% in the assay with EKVX NSCLC; 94.6% with SN12C renal; 80% in the assay on UO-31 renal. For the same molecule, the growth in the assay with TK-10 renal was 98.6%; in the assay on ACHN renal it was 98.2%; in the assay on CAKI-1 renal, 86%; in the assay with A498 renal, 75.8%; with CCRF-CEM leukemia, 93.3%; in the assay with MOLT-4 leukemia it was 88.8%.

Values taken from PubChem BioAssay (NCI).
